Hits are enriched below; roughly 2.6% of the tested compounds scored in any of these assays.
FLuc inh – blocks Photinus pyralis firefly luciferase activity | P08659 | AID 411 | 72,000 compounds, 2.2% hits | purified firefly luciferase, luminescence, 8 min | Potency, µM (series often up to 57.1 µM), inactives show at the highest dose activity change, negative = inhibition, most hits filed as inhibitors; note: nearly all actives have a fitted effect of over 40% in size
Target sequence (P08659 whole entry, looked up): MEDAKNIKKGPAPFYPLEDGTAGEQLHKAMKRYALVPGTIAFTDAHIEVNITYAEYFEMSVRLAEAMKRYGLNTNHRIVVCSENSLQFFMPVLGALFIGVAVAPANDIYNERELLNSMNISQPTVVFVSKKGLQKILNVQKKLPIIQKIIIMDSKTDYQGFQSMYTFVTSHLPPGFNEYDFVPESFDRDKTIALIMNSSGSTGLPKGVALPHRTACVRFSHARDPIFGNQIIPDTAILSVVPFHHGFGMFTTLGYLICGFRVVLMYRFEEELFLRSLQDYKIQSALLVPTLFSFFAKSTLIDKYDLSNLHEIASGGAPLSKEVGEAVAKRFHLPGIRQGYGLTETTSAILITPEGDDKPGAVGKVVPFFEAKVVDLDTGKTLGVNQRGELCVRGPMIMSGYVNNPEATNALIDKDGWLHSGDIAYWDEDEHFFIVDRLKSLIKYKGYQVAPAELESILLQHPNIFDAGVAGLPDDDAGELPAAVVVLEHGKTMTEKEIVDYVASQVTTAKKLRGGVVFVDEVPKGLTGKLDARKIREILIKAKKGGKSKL
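Compounds were tested as concentration series (qHTS) against purified P. pyralis luciferase with luciferin and 10 uM ATP in 50 mM imidazole pH 7.2, 50 mM KCl, 7 mM MgCl2, 0.01% Tween 20, 0.05% BSA. Luminescence was read after 8 min at ambient temperature.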
p53ts 39C tox – kills p53ts cells at the nonpermissive temperature | H1299-p53A138V viability at 39C, ATP luminescence, 24 h | Potency, µM (series often up to 46.1 µM), for inactives: at the highest dose activity change, negative = cell killing, most hits filed as cytotoxic | 130,000 compounds, 1.5% hits | AID 902; note: nearly all actives have a fitted effect of over 55% in size
p53ts 32C kill – p53ts cell cytotoxicity, permissive temperature | 130,000 compounds, 0.93% hits | Potency, µM (series often up to 46.1 µM), for inactives: at the top dose activity change, negative = cytotoxicity, hits mostly cytotoxic | H1299-p53A138V at 32C, ATP luminescence viability, 24 h | AID 924;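 note: 0% = DMSO and -100% = full killing by reference compound; nearly all actives have a fitted effect of over 55% in size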
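H1299-p53 A138V cells (temperature-sensitive p53) exposed 24 h to up to 46 uM compound at 32C, where p53 is wild-type in conformation. Viability read as ATP luminescence and normalised to DMSO and 100 uM tamoxifen. AC50 fitted with the Hill equation.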
* = called active by the depositor; ? = inconclusive; nt = no result given; ! = not active in a repeat; [ ] = remark or other dose. Calls come from the whole dose curve; as a rule, active = well fitted curve in the direction sought with a large enough effect; inconclusive = small, poorly fitted or top-dose-only effect, or another doubt; inactive = no such curve, though single readings can be large; an effect the other way counts as inactive or inconclusive. Unless noted, % is set by controls: 0 for no effect and ±100 for the full control effect; potency is the fitted concentration of half-maximal effect.

SMILES	FLuc inh	p53ts 39C tox	p53ts 32C kill
CN[C@H]1[C@H](C)O[C@@H](O[C@@H]2C/C=C(/C)C/C(C)=C\C=C/CC[C@@H](C)CNC(=O)/C=C\C=C/[C@H]2C)C[C@@H]1O	0%[11.4 µM]	nt	nt
COc1ccc2c(c1O)-c1cccc3c1[C@H](C2)N(C)CC3	3%	-4%	-10%
NC(N)=NCCN=C(N)N	1%[11.4 µM]	-4%[9.22 µM]	4%[9.22 µM]
CN1CCN(c2ccc3ccccc3n2)CC1	-4%	-15%	-1%
COc1ccc2nc(NC(=O)c3nc(S(=O)(=O)Cc4cccc(C)c4)ncc3Cl)sc2c1	nt	10µM*	20µM*
CCOc1ccc2nc(NC(=O)c3cccn(Cc4ccc(C)cc4)c3=O)sc2c1	nt	1%	0%
[Cd+2].[Cl-].[Cl-]	nt	1.3µM*	nt
CN(CCc1ccc(Cl)c(Cl)c1)[C@H]1CCCC[C@H]1N1CCCC1	0%	-22%	-11%
O=C(O)C(Oc1nc(=S)[nH]c(=S)[nH]1)(c1ccc(Cl)cc1)c1ccc(Cl)cc1	1%[11.4 µM]	3%[9.22 µM]	-3%[9.22 µM]
CN(C(=O)Cc1ccc(Cl)c(Cl)c1)[C@H](CN1CCCC1)c1cccc(N=C=S)c1	4%	32µM*	32µM*
C[C@@H]1CCC/C=C\[C@H]2C[C@H](O)C[C@@H]2[C@H](O)/C=C\C(=O)O1	2%[11.4 µM]	nt	nt
C[C@@H]1O[C@@H](O[C@H]2C[C@@H](O)[C@]3(CO)[C@@H]4[C@@H](O)C[C@]5(C)[C@H]([C@@H]6COC(=O)C6)CC[C@@]5(O)[C@H]4CC[C@@]3(O)C2)[C@H](O)[C@H](O)[C@@H]1O	1%	?	?
C[C@@]12CC[C@H]3[C@@H](CCC4=CC(=O)CC[C@]43C)[C@H]1CCC2=O	0%	nt	nt
O=C(NCCc1ccc(Cl)cc1)c1ccc(Nc2nc3ccccc3n3nnnc23)cc1	nt	7.9µM*	?
Clc1ccc(N2C[C@H]3CC[C@@H](C2)N3)nn1	4%	14%	-12%
COc1cc([C@@H](O)CN)ccc1O	0%	10%	5%
NCCP(=O)(O)O	1%[11.4 µM]	-3%[9.22 µM]	2%[9.22 µM]
O=c1cccc2n1C[C@@H]1C[C@H]2CN2CCCC[C@H]12	-7%[11.4 µM]	nt	nt
Oc1ccc2c3c1O[C@H]1c4c(c5ccccc5n4Cc4ccccc4)C[C@]4(O)[C@H](C2)N(CC2CC2)CC[C@@]314	3%	32µM*	?
C=CCN1CC[C@]23c4c5ccc(O)c4O[C@@H]2/C(=N/NC(=O)c2ccccc2)CC[C@@]3(O)[C@H]1C5	-6%	12%	-9%
Oc1ccc([C@H](O)[C@@H]2CCCCN2)cc1O	-1%[11.4 µM]	2%[9.22 µM]	-2%[9.22 µM]
COC(=O)[C@]1(C)CC[C@@]2(C)CC[C@@]3(C)C4=CC=C5C(=CC(=O)C(O)=C5C)[C@@]4(C)CC[C@@]3(C)C2C1 (stereo partly specified)	nt	13µM*	10µM*
COC(=O)C1CN(C#N)N(c2ccc(Cl)cc2)C12c1ccccc1-c1ccccc12 (stereo unspecified)	nt	11µM*	4µM*
O=c1[nH]c2ccccc2n1C1CCN(CCCC(c2ccc(F)cc2)c2ccc(F)cc2)CC1	1%[25.5 µM]	16µM*	25µM*!
C[C@@H](CO)NC(=O)[C@H]1C=C2c3cccc4[nH]cc(c34)C[C@H]2N(C)C1	1%[11.4 µM]	nt	nt
SMILES	FLuc inh	p53ts 39C tox	p53ts 32C kill
CN1CCN(c2ccc3nc(-c4ccc5nc(-c6ccc(O)cc6)[nH]c5c4)[nH]c3c2)CC1	4µM*	9%[9.22 µM]	5%[9.22 µM]
CCn1nc(-c2ccccc2)nc2c(=O)n(C)c(=O)nc1-2	6%	4µM*	0.63µM*
COc1ccc2c(c[n+](C)c3c4cc5c(cc4ccc23)OCO5)c1OC	32µM*	13µM*	5µM*
C=C(C)[C@H]1[C@H]2OC(=O)[C@@H]1[C@]1(O)C[C@H]3O[C@]34C(=O)O[C@H]2[C@]14C	1%[11.4 µM]	nt	nt
Oc1ccc2c3c1O[C@H]1c4[nH]c5ccccc5c4C[C@]4(O)[C@H](C2)N(CC2CC2)CC[C@@]314	-8%	?	-9%
O[N+]1=CC=CCC1=S.On1ccccc1=S.[Zn]	nt	4µM*	0.79µM*
CCN1C[C@@]2(COC(=O)c3ccccc3N3C(=O)C[C@H](C)C3=O)CC[C@H](OC)[C@@]34[C@@H]5CC6[C@@H](OC)C[C@@](O)([C@H]5[C@H]6OC)C(O)([C@@H]13)[C@@H](OC)[C@H]24	3%[11.4 µM]	nt	nt
Oc1ccc2c3c1O[C@@H]1[C@@H](O)CC[C@]4(O)[C@H](C2)N(CC2CCC2)CC[C@@]314	2%	12%	-4%
Cc1nc2ccccc2c(=O)n1-n1cnnc1	-1%	-8%	21%
[CH3][Hg][Cl]	nt	16µM*	9%[1.84 µM]
CCCOc1ccc(C(=O)Nc2ccc(-c3cc4ccccc4oc3=O)c(C)c2)cc1	nt	6.3µM*	?
CC[C@H]1[C@@H]2C[C@@H]3[C@@H]4N(C)c5ccccc5[C@@]45C[C@@H]([C@H]2[C@@H]5O)N3[C@@H]1O	2%[11.4 µM]	nt	nt
N[C@H](Cn1oc(=O)[nH]c1=O)C(=O)O	1%	nt	nt
COc1ccc(C[C@@H](N)c2ccc(OC)cc2)cc1	1%[11.4 µM]	-7%[9.22 µM]	6%[9.22 µM]
CC(=O)c1c(C)nc2ccccc2c1N	3.2µM*	10µM*	13µM*
[Cl-].[Cl-].[Hg+2]	nt	25µM*	nt
Nc1ncnc2c1ncn2[C@@H]1O[C@@H](COP(=O)(O)CP(=O)(O)OP(=O)(O)O)[C@H](O)[C@@H]1O	3%	-11%	-23%
Cc1ccc2cccc(OC(=O)N3CCCC3)c2n1	1%	4%	-1%
COc1ccc(C=O)cc1	nt	3%	1%[1.84 µM]
Cc1ccc2nc3c(cc2c1)CC1(C(=O)N(C)C(=O)N(C)C1=O)C1COCCN31 (stereo unspecified)	?	-20%	-19%
CC(C)(C)OOC(=O)c1ccccc1	nt	-3%	11%[1.84 µM]
O=[As](O)(O)c1ccc(Cc2ccc([As](=O)(O)O)cc2)cc1	-12%[11.4 µM]	50%[9.22 µM]	31%[9.22 µM]
C[C@H]1CC[C@@H]2[C@@H](C)C(=O)O[C@H]3O[C@@]4(C)CC[C@@H]1[C@]32OO4	1%[11.4 µM]	nt	nt
O=C(Cn1c(=O)n(Cc2ccccc2)c(=O)c2sc3ccccc3c21)NCc1ccccc1Cl	nt	32µM*	13µM*
CN(C)[C@@H]1C(=O)C(C(N)=O)=C(O)[C@]2(O)C(=O)C3=C(O)c4c(O)cccc4[C@@](C)(O)[C@@H]3C[C@@H]12	-2%[11.4 µM]	nt	nt
SMILES	FLuc inh	p53ts 39C tox	p53ts 32C kill
C[C@H]1CC[C@]2(NC1)O[C@@H]1C[C@@H]3[C@@H]4CC=C5C[C@H](O)CC[C@@]5(C)[C@H]4CC[C@@]3(C)[C@H]1[C@@H]2C	2%[11.4 µM]	nt	nt
O=C1CC(N2CCC(n3c(=O)[nH]c4ccccc43)CC2)C(=O)N1c1ccc(F)cc1 (stereo unspecified)	1%	8%	4%
O=C(Oc1ccc2ccccc2c1Cl)N1CCCC1	16µM*	-28%	?
O=c1c2ccccc2[se]n1-c1ccccc1	16µM*	?	4%
Cc1nc2c(=O)n(C)c(=O)nc-2n(C)n1	nt	2µM*	1.1µM*
C[C@@H]1O[C@@H](O[C@H]2C[C@@H](O)[C@]3(CO)[C@@H]4[C@@H](O)C[C@]5(C)[C@H](C6=CC(=O)OC6)CC[C@@]5(O)[C@H]4CC[C@@]3(O)C2)[C@H](O)[C@H](O)[C@@H]1O	3%	nt	nt

Compound activity deposited in PubChem BioAssay by National Center for Advancing Translational Sciences (NCATS).
